These results are taken from PubChem BioAssay (NCATS).

Each structure is given as a SMILES string. Results filed as inconclusive are left out. Unmarked numbers belong to inactive results. Calls of active or inactive are those of the source. The call rests on the fitted dose curve; in most records, active means well fitted cell-killing curve with a large enough effect; inconclusive means small, poorly fitted or top-dose-only effect, or effect the other way; inactive means no such curve, though single readings can be large or run the other way.

One may read the viability as a read-out of living cells in per cent, often relative to untreated cells.

Assay [1] can be described thus: Quantitative High-Throughput drug screen in 47 multiple myeloma cell lines against the NCATS MIPE library collection: LP1_DSMZ cell viability assay (AID 1918982). Further: nearly all actives have a fitted effect of over 35% in size. The method, boiled down: (§1)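 500 cells/well; MIPE 4.0 drugs pin-transferred; 48 h, 37C, 5% CO2. CellTiter-Glo, 5 min RT, luminescence. Controls: DMSO 100%, media 0%.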
The nature of assay [2]: Quantitative High-Throughput drug screen in 47 multiple myeloma cell lines against the NCATS MIPE library collection: KMS28PE_JCRB cell viability assay (AID 1918983). Further: nearly all actives have a fitted effect of over 35% in size. The method, boiled down: as §1
Assay [3] is described as follows: Quantitative High-Throughput drug screen in 47 multiple myeloma cell lines against the NCATS MIPE library collection: L363_DSMZ cell viability assay (AID 1918984). Further: nearly all actives have a fitted effect of over 40% in size. The method, boiled down:
as §1

The nature of assay [4]: Quantitative High-Throughput drug screen in 47 multiple myeloma cell lines against the NCATS MIPE library collection: KMS34_JCRB cell viability assay (AID 1918985). Further: nearly all actives have a fitted effect of over 40% in size. The method in brief:
as §1

Assay [5] can be described thus: Quantitative High-Throughput drug screen in 47 multiple myeloma cell lines against the NCATS MIPE library collection: OCIMY7_PLB cell viability assay (AID 1918987). Further: nearly all actives have a fitted effect of over 65% in size. The note with it: OCI-MY7 myeloma viability, CellTiter-Glo ATP, 48 h; viability (% of DMSO): at 45.8 µM (top of the series). The method in brief:
as §1
On the technique in general: Cellular ATP, detected with luciferase, serves as a proxy for viable cell number.

Assay [6] in a line: Quantitative High-Throughput drug screen in 47 multiple myeloma cell lines against the NCATS MIPE library collection: OPM1_PLB cell viability assay (AID 1918989). Further: nearly all actives have a fitted effect of over 40% in size. The method in brief:
as §1

The nature of assay [7]: Quantitative High-Throughput drug screen in 47 multiple myeloma cell lines against the NCATS MIPE library collection: MM1R_ATCC cell viability assay (AID 1918981). Further: nearly all actives have a fitted effect of over 35% in size. The method in brief: as §1
Assay [8] can be described thus: Quantitative High-Throughput drug screen in 47 multiple myeloma cell lines against the NCATS MIPE library collection: SKMM1_PLB cell viability assay (AID 1919863). Further: nearly all actives have a fitted effect of over 35% in size. The note with it: SKMM1 myeloma viability, CellTiter-Glo ATP, 48 h; viability: active compounds read low. The method in brief:
as §1

Assay [9] is described as follows: Quantitative High-Throughput drug screen in 47 multiple myeloma cell lines against the NCATS MIPE library collection: OCIMY5_PLB cell viability assay (AID 1918988). Further: nearly all actives have a fitted effect of over 65% in size. The method, boiled down:
as §1
Potency means the concentration at half of the fitted maximal effect.

As to `Cc1cc(O)c2c(c1)C(=O)c1cccc(O)c1C2=O`, the Potency result in assay [1], in assay [2], in [3], in assay [4], in assay [5] and in assay [6] was “inactive” in each case.

Turning to `C=C(C)[C@@H]1CC[C@]2(C)CC[C@]3(C)[C@H](CC[C@@H]4[C@@]5(C)CC[C@H](O)C(C)(C)[C@H]5CC[C@]43C)[C@@H]12`, the Potency entry in assay [7], in [2] and in assay [4] was “inactive” throughout.

On to `CNC(=O)Nc1ccc(-c2nc(N3CC4CCC(C3)O4)c3cnn(C4CCC5(CC4)OCCO5)c3n2)cc1`, for which the Potency in [7] was 0.0418 µM (active); in [2], 0.0037 µM (active); in assay [4], 0.0187 µM (active); in assay [6] it was 0.0118 µM (active); in assay [8], 0.0166 µM (active).

`OCCN1C[C@H](O)[C@@H](O)[C@H](O)[C@@H]1CO`: the Potency entry in assay [7], in assay [1], in assay [3], in assay [4] and in assay [6] was “inactive” each time. The viability in [8] was 126%.

In the case of `COc1ccc(C[C@@H](C)[C@@H](C)Cc2ccc(OC)c(OC)c2)cc1OC`, the Potency in assay [7] is 1.05 µM (active); in assay [2], 0.332 µM (active); in assay [3], 0.166 µM (active); in assay [5] it was 0.296 µM (active); in [8] it was 0.372 µM (active).

As to `CC(C)(O)[C@H]1CC[C@@](C)([C@H]2[C@@H](O)C[C@@]3(C)[C@@H]4C[C@H](O[C@@H]5O[C@H](CO)[C@@H](O)[C@H](O)[C@@H]5O)[C@H]5C(C)(C)[C@@H](O[C@@H]6OC[C@@H](O)[C@H](O)[C@@H]6O)CC[C@@]56C[C@@]46CC[C@]23C)O1`, the Potency entry in assay [7], in assay [1], in assay [2] and in [5] was “inactive” throughout.

`Cc1coc2c1C(=O)C(=O)c1c-2ccc2c(C)cccc12`: the Potency in assay [7] was 20.9 µM (active); in assay [2], 8.33 µM (active); in [4] it was 0.166 µM (active); in assay [5], 5.9 µM (active); in [9], 14.8 µM (active); in assay [8], 14.8 µM (active).

Consider `COC1=C(OC)C(=O)C(CC=C(C)CCC=C(C)CCC=C(C)CCC=C(C)CCC=C(C)CCC=C(C)CCC=C(C)CCC=C(C)CCC=C(C)CCC=C(C)C)=C(C)C1=O`, for which the Potency result in assay [7], in assay [1], in assay [2], in [4] and in [6] was “inactive” each time. Further, the viability in [8] is 99.4%.

For `COC(=O)[C@@H]1CC2=CC(=O)CC[C@]2(C)[C@@]23O[C@@H]2C[C@@]2(C)[C@H](CC[C@@]24CCC(=O)O4)[C@@H]13`, the Potency result in assay [7], in assay [1], in assay [2] and in [6] was “inactive” throughout.

Consider `Cc1cn([C@@H]2O[C@H](CO)[C@@H](O)[C@H]2F)c(=O)[nH]c1=O`, for which the Potency result in assay [7], in assay [2], in assay [4] and in assay [6] was “inactive” throughout.

In the case of `OC[C@@H](O)[C@@H](O)[C@H](O)[C@@H](O)CO`, the Potency entry in assay [7], in assay [1] and in assay [6] was “inactive” throughout. Also, in assay [8], the viability was 122%.

As for `CCCCC(=O)O[C@]1(C(=O)CO)[C@@H](C)C[C@H]2[C@@H]3CCC4=CC(=O)C=C[C@]4(C)[C@@]3(F)[C@@H](O)C[C@@]21C`, the Potency result in assay [7] and in [2] was “inactive” in each case. Further, the Potency in assay [4] is 0.0372 µM (active); in assay [9] it was 0.0093 µM (active); in assay [6], 0.0372 µM (active). In [8], the viability is 122%.

Consider `Cc1ccccc1C(=O)Nc1ccc(C(=O)N2CCCC(O)c3cc(Cl)ccc32)c(C)c1` (stereo unspecified), for which the Potency entry in [7], in assay [2], in assay [4] and in assay [6] was “inactive” each time. For the same molecule, the Potency in assay [1] was 18.7 µM (active). Further, in [8], the viability was 139%.

As to `O=C1c2c(O)cccc2[C@@H]([C@@H]2O[C@H](CO)[C@@H](O)[C@H](O)[C@H]2O)c2cc(CO)cc(O)c21`, the Potency result in assay [7], in assay [1], in assay [2], in [4] and in assay [9] was “inactive” each time. Moreover, the viability in assay [8] was 153%.

For the molecule `O=C(O)C=Cc1ccc(Cn2ccnc2)cc1`, the Potency result in [7], in [1], in assay [2] and in assay [6] was “inactive” in each case.

Regarding `c1cc(N[C@@H]2CCNC2)nc(-c2cnc3ccc(-c4cn[nH]c4)cn23)c1`, the Potency in assay [7] was 20.9 µM (active); in assay [2], 16.6 µM (active); in assay [3], 7.43 µM (active); in assay [5] it was 7.43 µM (active); in assay [9] it was 13.2 µM (active); in [6], 16.6 µM (active). For the same molecule, in assay [8], the Potency is 26.4 µM (active).

In the case of `O=C1c2cccc(O)c2C(=O)c2c(O)cc(CO)cc21`, the Potency result in assay [7] and in assay [5] was “inactive” throughout. The Potency was 16.6 µM (active) in [1] and 5.9 µM (active) in [2].

As for `C=C1C(=CC=C2CCC[C@]3(C)[C@@H]([C@H](C)CCCC(C)(C)O)CC[C@@H]23)C[C@@H](O)C[C@@H]1O`, the Potency in assay [7] is 18.7 µM (active); in assay [1] it was 20.9 µM (active); in assay [2], 33.2 µM (active); in [5], 6.62 µM (active); in assay [9], 3.32 µM (active).
